Beta apoptosis = blocks beta cell apoptosis; INS-1E cytokine-induced death, ATP luminescence, 48 h; percent of positive-control rescue, neutral wells zero; protection from apoptosis, % (concentration not given with the values); 300,000 compounds, 0.8% hits; AID 435005;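 active = Every replicate reaches about 75%, or at least half do and their mean reaches it too, limit read from the data; inconclusive = At least half of replicates reach the limit but their mean does not; inactive = Under half of replicates reach the limit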;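 also: higher means more ATP so stronger rescue from cytokine killing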
NTR1 ag = NTR1 (human) agonism | 330,000 compounds, 0.17% hits | activation, % at 20 µM | AID 493036 | NTR1-U2OS beta-arrestin-GFP spot imaging, agonist mode;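 active = activation at or above 40% of the spot to cytoplasm intensity ratio, with at least 20 cells analyzed; inconclusive = wells under 20 cells, flagged as cytotoxic or low count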
Target sequence (P30989 whole entry, looked up): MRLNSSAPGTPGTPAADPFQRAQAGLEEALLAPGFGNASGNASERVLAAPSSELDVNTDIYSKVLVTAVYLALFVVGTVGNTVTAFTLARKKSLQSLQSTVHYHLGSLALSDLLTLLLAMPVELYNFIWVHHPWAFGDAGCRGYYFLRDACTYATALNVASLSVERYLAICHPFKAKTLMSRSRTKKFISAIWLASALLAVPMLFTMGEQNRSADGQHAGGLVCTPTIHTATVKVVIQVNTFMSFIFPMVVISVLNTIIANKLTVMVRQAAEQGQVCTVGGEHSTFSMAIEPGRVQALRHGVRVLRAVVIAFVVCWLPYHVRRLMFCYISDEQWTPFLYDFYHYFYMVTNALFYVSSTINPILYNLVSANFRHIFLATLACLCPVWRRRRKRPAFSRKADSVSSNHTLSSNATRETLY
Jurkat NFkB inh = inhibitors of the PMA/ionomycin-induced NF-kB reporter in Jurkat cells. PMA/ionomycin-induced NF-kB luciferase reporter, luminescence. inhibition, % at 4 µM. 330,000 compounds, 0.53% hits; in the data active = inhibition above about 50%
Mdm2-MdmX inh = inhibitors of human Mdm2/MdmX interaction. 330,000 compounds, 3% hits. AID 485346. inhibition, % at 8 µM. SaOS-2 split-luciferase Mdm2/MdmX complementation, luminescence;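 active = inhibition of at least 50% at 8 µM in the primary screen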
697 NFkB inh = lowers PMA/ionomycin-induced NF-kB signal in 697 B cells. AID 435022. 697 B-cell NF-kB luciferase reporter, 16 h. 330,000 compounds, 0.33% hits. inhibition, % at 4 µM; in the data active = inhibition above about 35%
A1 inh = inhibitors of the anti-apoptotic protein A1, read as caspase activation; caspase activation, % (concentration not given with the values); 330,000 compounds, 0.066% hits; MEF A1-2A-BIM cells, Caspase-Glo 3/7 luminescence, 3 h; percent of clofoctol response, vehicle zero;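 active = over half of replicate activation scores above 10%, or exactly half above 10 with the replicate mean above 10; inconclusive = replicate mean below 10 yet half the replicates above 10; inactive = over half of replicates below 10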
Mdm2 MdmX conf = human Mdm2/MdmX binding inhibition, confirmed | shares compounds with Mdm2-MdmX inh | inhibition, % at 8 µM | AID 489028 | 10,000 compounds, 55% hits | luminescent assay; in the data active = inhibition above about 40%
FLuc counter = full-length luciferase inhibition in Mdm2/MdmX counter-screen | shares compounds with Mdm2-MdmX inh | SaOS-2 full-length luciferase counterscreen, luminescence | inhibition, % at 8 µM | 6,200 compounds, 77% hits;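 active = mean inhibition at 8 µM reaching about 37%, which flags the compound as non-specific, limit read from the data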;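 also: p53-null SaOS-2 cells with luciferase driven by a doxycycline-inducible promoter; compound on cells about two nights before reading with doxycycline added after day one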
Numbers stand for hits; – = inactive; ? = inconclusive; · = no result shown. Shown are actives, neighbours in structure and some others; about 3.8% of the full set was active somewhere.

SMILES	Beta apoptosis	NTR1 ag	Jurkat NFkB inh	Mdm2-MdmX inh	697 NFkB inh	A1 inh	Mdm2 MdmX conf	others
COc1cc(/C=C/C(=O)c2ccc(O)cc2)ccc1OCC#N	–	–	–	87.1	–	–	78.0	FLuc counter=–
CCC(=O)N1CCc2cc(S(=O)(=O)N3CCN(c4ccccc4)CC3)ccc21	–	–	–	55	–	–	–
C=CC[C@H](CC(=O)NCCO)C(=O)NC[C@@H](OC(=O)[C@H](CC=C)CC(=O)OC(C)(C)C)c1ccccc1	–	–	–	–	–	–	·
CN(C)CCCN(C(=O)CCc1ccccc1)c1nc2ccc(Br)cc2s1	–	–	–	58	–	–	–	FLuc counter=52
CCN(CCn1cccn1)C(=O)c1cc(COc2cc(C)ccc2C)on1	–	–	–	–	–	–	·
COc1ccccc1-c1cc(-c2ccccc2)nc(SCC(=O)O)c1C#N	–	–	–	–	–	–	·
O=C(OCC(=O)N1CCN(C(=O)c2ccco2)CC1)c1cc(-c2ccc(Cl)c(Cl)c2Cl)nc2ccccc12	–	–	–	57	–	–	–
Cc1cccc(CSC(Nc2ccc(F)cc2)=C(C#N)C#N)c1	106	–	–	94	–	–	89	FLuc counter=50
Cc1sc2nc(SCC(=O)NCc3ccco3)n(C)c(=O)c2c1C	–	–	–	–	–	–	·
Cc1c(NC(=O)NC(=O)c2ccc(F)cc2)c(=O)n(-c2ccccc2)n1C	–	–	–	–	–	–	·
Cc1ccc2oc(=O)c3cnn(CC(=O)Nc4cc(-c5cccc(F)c5)no4)c3c2c1	–	–	–	74	–	–	–
O=C(Nc1ccc(S(=O)(=O)N2CCOCC2)cc1)c1ccccc1F	·	–	–	–	–	–	·
Cc1ccccc1OCCC(=O)OCC(=O)Nc1c(C)nn(-c2ccccc2)c1C	–	–	–	–	–	–	·
Cc1nc(N=C(N)N)nc2ccccc12	·	–	–	–	–	–	·
Cc1nc(NC(=O)CSc2nc3cccnc3n2C2CCCCC2)sc1C	–	–	–	57	–	–	–	FLuc counter=96
COC(=O)c1cc2nc(-c3ccccc3)cc(C)n2n1	–	–	–	–	–	–	·
Cc1nc(SCC(=O)Nc2nccs2)c(C#N)c(C)c1C	–	–	–	68.2	–	–	51.0	FLuc counter=110.3
O=C(O)CCc1nc(-c2cccs2)no1	–	–	–	–	–	–	·
Cc1ccc(S(=O)(=O)c2cc3c(=O)n4cccc(C)c4nc3n(Cc3ccncc3)c2=N)cc1	–	–	–	53	–	–	–
Cc1ccc(S(=O)(=O)N2CCOCC2)cc1C(=O)Nc1nc(-c2ccccn2)cs1	76	–	–	76	–	–	65	FLuc counter=–
COc1cccc(C(=O)/C=C/c2ccc(OCC#N)c(OC)c2)c1	–	–	–	96.4	–	–	42.6	FLuc counter=42.5
COCCCn1c(=O)c2ccccc2n(CC(=O)N2CCCc3ccccc32)c1=O	–	–	–	–	–	–	·
Cc1cc(C(=O)CN2C(=O)C(=O)N(Cc3ccccc3)C2=O)c(C)n1-c1ccccc1F	–	–	–	52	–	–	51	FLuc counter=51
COc1ccccc1NC1=C(N2CCCCC2)C(=O)c2ccccc2C1=O	102	–	–	74	–	–	46	FLuc counter=–
COc1ccc(C(=O)Nc2ncc3c(n2)CC(C)CC3=O)cc1 (centres undefined)	–	–	–	–	–	–	·
SMILES	Beta apoptosis	NTR1 ag	Jurkat NFkB inh	Mdm2-MdmX inh	697 NFkB inh	A1 inh	Mdm2 MdmX conf	others
CC(=O)c1ccc(N2CCN(c3ccc(S(=O)(=O)NCCCN(C)C)cc3[N+](=O)[O-])CC2)cc1	–	–	–	–	–	–	·
CC(=O)Nc1cccc(-c2csc(Nc3cc(C)ccn3)n2)c1	–	–	–	–	–	–	·
O=C(N/N=C/c1cccnc1)c1cc(-c2ccc(Cl)cc2)nc2ccccc12	–	–	–	–	–	–	·
CCOc1ccc2nc(N/C(N)=N/C(=S)Nc3cccc(C)c3)nc(C)c2c1	–	–	–	–	–	–	·
CCOC(=O)c1c(NC(=O)CC(C)C)sc(C(C)=O)c1C	·	–	–	–	–	–	·
O=C(Nc1ccc(SC(F)F)cc1)c1cccc2nc3ccccc3nc12	–	–	–	78	–	–	–
O=C(Cc1sc(-c2ccccc2)nc1-c1ccccc1)Nc1ccc(Cl)cc1	–	–	–	59	–	–	–
Nc1nc(Nc2ccccc2)sc1C(=O)c1ccccc1	–	–	–	62	–	–	–
Cc1ccccc1-c1cc(C(=O)Nc2nc3c(s2)CCCC3)c2ccccc2n1	–	–	–	61.9	–	–	47.9	FLuc counter=–
Cn1nc(-c2ccccc2)c(CSc2ccccc2Cl)c1Cl	–	–	–	52.6	–	–	64.6	FLuc counter=55.9
Cc1ccccc1-c1cc(C(=O)NCC2CC2)nn1CC1CC(c2cccc([N+](=O)[O-])c2)=NO1 (centres undefined)	–	–	–	–	–	–	·
Cc1ccc2cc(CN(c3ccccc3)S(=O)(=O)c3ccccc3)c(=O)[nH]c2c1	–	–	–	–	–	–	·
Cc1ccc(NC(=O)Nc2cc(C(F)(F)F)c[nH]c2=O)cc1	–	–	–	58.0	–	–	44.5	FLuc counter=72.0
Cc1cc(NC(=O)c2cc(-c3cccs3)nc3ccccc23)no1	–	–	–	51	–	–	–
Cc1ccc(C(=O)NCCc2nnc3c(C(F)(F)F)cc(Cl)cn23)o1	–	–	–	–	–	–	·
CCC(=O)Nc1ccc(/C(C)=N/NC(=O)c2c(Br)c(C)nn2C)cc1	–	–	–	–	–	–	·
Cc1cccc(-c2cc(C(=O)Nc3sc(C)c(C)c3C(N)=O)c3ccccc3n2)c1	–	–	–	–	–	–	·
CCOC(=O)C(Cc1ccccc1)(Cc1ccccc1)C(C)=O	–	–	–	–	–	–	·
O=C(N/N=C/c1ccccc1)c1ccc(CN2C(=O)c3cccc4cccc2c34)cc1	–	–	–	–	–	–	·
Nc1nc2ccccc2n1/N=C/c1ccc([N+](=O)[O-])s1	107.6	–	–	56.3	–	–	47.2	FLuc counter=47.5
Cc1cccc(NC(=O)c2cc(-c3ccc(C)c(C)c3O)n[nH]2)c1	–	–	–	53.4	–	–	–
CCOc1ccc(CNC(=O)c2ccccc2NC(=O)C2=CSCCO2)cc1	·	–	–	–	–	–	·
O=S(=O)(Nc1cccc2cccnc12)c1ccc(S(=O)(=O)N2CCCC2)cc1	–	–	–	83	–	–	53	FLuc counter=37
Cc1onc(-c2ccccc2)c1C(=O)Nc1ccccc1N1CCOCC1	–	–	–	–	–	–	·

Screening results as filed in PubChem.
